NIH3T3 tox: NIH 3T3 cell cytotoxicity | NIH 3T3 viability, CellTiter-Glo ATP luminescence, 48-72 h | Potency, µM (titrated, usually from 96.7 µM), without a hit: at the highest dose activity change, negative = cytotoxicity, hits mostly inhibitors | hit rate 4.3% among 94,000 | AID 1345082; further: nearly all actives have a fitted effect of over 55% in size
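Cytotoxicity is measured as loss of cellular ATP: NIH 3T3 cells (400/well) are exposed to compound for 48 or 72 hr at 37 °C, then CellTiter-Glo luminescence is imaged after 10 min at room temperature.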
HEK cytotox: cytotoxic compounds in HEK 293 cells | Potency, µM (top dose mostly 115 µM), for the others: at the highest dose activity change, negative = cytotoxicity, usual class: inhibitors | hit rate 6.6% among 94,000 | AID 1345083 | HEK 293 viability, ATP luminescence (CellTiter-Glo), 48-72 h; further: nearly all actives have a fitted effect of over 60% in size
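HEK 293 cells at 250 cells/well were exposed to compounds by pintool transfer for 48 or 72 hr at 37 degree Celsius, 5% CO2. Viability was read as ATP-coupled luminescence with CellTiter-Glo after 10 min at room temperature.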
NPR1 antag: human Npr1 receptor antagonism. Potency, µM (highest dose often 46.3 µM), for inactives: at the top dose activity change, negative = inhibition, usual class: inhibitors. HEK293 hNpr1 GloSensor cGMP, ANP-stimulated luminescence. hit rate 1.6% among 76,000; calls by dose curve; further: nearly all actives have a fitted effect of over 60% in size
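HEK293 cells stably expressing human Npr1 and cGMP GloSensor pGS-40F, loaded 2 h with 2% GloSensor reagent, given compound 30 min at room temperature. Luminescence read before and 20 min after 0.1 nM hNppA.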
GPT2 inhibitor: blocks human glutamate pyruvate transaminase 2; Potency, µM (series often up to 57.7 µM), without a hit: at the highest dose activity change, negative = inhibition, most hits filed as inhibitors; AID 1671188; Q8TD30; Recombinant GPT2, coupled pyruvate oxidase/HRP Amplex Red fluorescence; hit rate 0.25% among 100,000; further: nearly all actives have a fitted effect of over 60% in size
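GPT2 10ng/uL, a-KG 250uM, L-Ala 2mM, HEPES pH7.5 + 0.0001% Tween; 30 min RT. Then Amplex mix (PO/HRP/ThPP), 30 min RT dark, fluorescence. AOA 50uM used as positive control.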
Luciferase inh: Photinus pyralis luciferase inhibition | AID 1347043 | hit rate 2.5% among 76,000 | P08659 | Potency, µM (titrated, usually from 115 µM), actives largely listed as inhibitors | purified P. pyralis luciferase, luminescence, biochemical; further: nearly all actives have a fitted effect of over 65% in size
Target sequence (P08659 whole entry, looked up): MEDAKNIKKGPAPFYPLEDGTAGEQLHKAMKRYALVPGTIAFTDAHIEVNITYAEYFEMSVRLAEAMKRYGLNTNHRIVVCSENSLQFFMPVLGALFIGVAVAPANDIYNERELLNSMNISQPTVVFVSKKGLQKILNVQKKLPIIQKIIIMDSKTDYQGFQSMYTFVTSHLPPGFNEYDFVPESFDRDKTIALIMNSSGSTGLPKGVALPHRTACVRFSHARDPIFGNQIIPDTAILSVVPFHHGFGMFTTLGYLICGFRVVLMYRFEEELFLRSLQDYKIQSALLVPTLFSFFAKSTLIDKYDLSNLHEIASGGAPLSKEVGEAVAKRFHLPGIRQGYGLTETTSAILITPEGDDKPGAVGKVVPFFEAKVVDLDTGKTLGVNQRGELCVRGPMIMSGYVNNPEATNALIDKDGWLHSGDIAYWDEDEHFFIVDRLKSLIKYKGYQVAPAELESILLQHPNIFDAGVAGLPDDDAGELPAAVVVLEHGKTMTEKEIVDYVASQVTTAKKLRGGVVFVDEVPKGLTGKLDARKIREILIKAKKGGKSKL
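Purified 10nM P. pyralis luciferase with 10uM D-luciferin and 10uM ATP in 50mM Tris acetate pH 7.5, 10mM Mg acetate, 0.01% Tween-20, 0.05% BSA. qHTS titration; luminescence read by CCD imager.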
Active calls of the source: *; ! = a repeat was not active; [ ] = another dose, or the depositor's remark. Compounds with a hit are over-represented: about 10% of the library has one in this group of screens. Unless noted, the call rests on the fitted dose curve; in most records, active means well fitted curve in the direction sought with a large enough effect; inconclusive means small, poorly fitted or top-dose-only effect, or another doubt; inactive means no such curve, though single readings can be large; an effect the other way counts as inactive or inconclusive. On the % scale 0 is the no-effect control and ±100 the full control effect; potency means the concentration at half of the fitted maximal effect.

CN1CCN(c2ccc(OC(F)(F)F)c(Nc3ncc4c(n3)-c3c(c(C(N)=O)nn3CCO)CC4)c2)CC1 was read as GPT2 inhibitor inactive.
COc1ccc(NC(=O)c2cnc3c(c2)N(C(=O)Cc2ccc(C(C)C)cc2)CCC3)cc1OC was read as NIH3T3 tox inconclusive, HEK cytotox 32µM*, NPR1 antag inconclusive, GPT2 inhibitor -11% and Luciferase inh inactive.
For Cc1cc2cc(-c3c(C)noc3C)nc(NCC3CC3)c2o1 the results were NIH3T3 tox inconclusive, HEK cytotox inconclusive, NPR1 antag -4%[70.6 µM], GPT2 inhibitor inactive and Luciferase inh inactive.
Screening O=C1c2cnc(-c3ccccc3)nc2OCCN1Cc1ccc(F)cc1F returned NIH3T3 tox -34%[138 µM], HEK cytotox 112µM*, NPR1 antag -15%[70.6 µM], GPT2 inhibitor inactive and Luciferase inh inactive.
Screening O=C(NCCc1ccc(Cl)cc1)c1ccc2nnc(-c3ccc(Cl)cc3)n2c1 returned NIH3T3 tox inconclusive, HEK cytotox inconclusive and GPT2 inhibitor 5%.
`COC(=O)[C@@H]1Cc2c([nH]c3ccccc23)[C@@H]2C[C@@H](NCCNC(C)=O)C[C@@H](c3cccc(Cl)c3)N12` gave NIH3T3 tox 28µM*, HEK cytotox 32µM*, NPR1 antag 2%, GPT2 inhibitor -4% and Luciferase inh inactive.
`CC(C)[C@H]1CN(CCS(C)(=O)=O)C[C@@H]1NC(=O)c1ccco1` gave NIH3T3 tox 4%, HEK cytotox -24%, NPR1 antag 2%, GPT2 inhibitor -3% and Luciferase inh inactive.
`COC(=O)[C@@H]1Cc2ncn(C)c2CN1C(=O)c1ccc(C#N)cc1` gave NIH3T3 tox -1%[174 µM], HEK cytotox -11%[172 µM], NPR1 antag -3%[70.6 µM], GPT2 inhibitor -12%[88.5 µM] and Luciferase inh inactive.
Cc1ccc(OCC(=O)N2CCOc3ccc(CN4CCc5ccccc5C4)cc3C2)cc1 was read as NIH3T3 tox 40µM*, HEK cytotox inconclusive, NPR1 antag -24%, GPT2 inhibitor -10% and Luciferase inh inactive.
Screening CN(C)CC1(O)CCCN(Cc2ccc(-c3ccc(Cl)cc3)o2)C1 (centres undefined) returned NIH3T3 tox inconclusive, HEK cytotox inconclusive, NPR1 antag -3%, GPT2 inhibitor inactive and Luciferase inh inactive.
COCCNC(=O)CCC1CCN(C(=O)c2ccccc2Cl)CC1 was read as NIH3T3 tox inactive, HEK cytotox -1%, NPR1 antag 5%, GPT2 inhibitor 1% and Luciferase inh 32µM*.
Screening CCOc1ccc(CN2CCc3nc(N(C)C)[nH]c(=O)c3CC2)cc1OC returned NIH3T3 tox inactive, HEK cytotox 8%, NPR1 antag 4%, GPT2 inhibitor inactive and Luciferase inh inactive.
Cc1ccncc1C(=O)N1CCC(N2C(=O)C3(CCCC3)C2c2ccccc2)CC1 (centres undefined) was read as NIH3T3 tox -27%, HEK cytotox -17% and GPT2 inhibitor -9%.
`O=C(NCC(F)(F)F)c1cc(C2CC2)nc2c1c(C1CCCN1)nn2-c1ccccc1` (centres undefined) gave NIH3T3 tox 22µM*, HEK cytotox inconclusive and GPT2 inhibitor inactive.
`CCOc1ccccc1NC(=O)C[C@H]1NC(=O)c2ccccc2NC1=O` gave NIH3T3 tox inactive, HEK cytotox -3%, NPR1 antag -5%, GPT2 inhibitor 4% and Luciferase inh inactive.
CC(=O)NC1(C)CN(c2ccc(OC(F)(F)F)cc2)C1 was read as NIH3T3 tox inconclusive, HEK cytotox inconclusive, NPR1 antag -13%[70.6 µM], GPT2 inhibitor -9%[88.5 µM] and Luciferase inh inactive.
COc1ccc(-c2cc3c(=O)n(CCNC(=O)c4sccc4C)ccn3n2)cc1 was read as NIH3T3 tox -18%, HEK cytotox inconclusive, NPR1 antag -13%, GPT2 inhibitor -3% and Luciferase inh 4.5µM*.
COCCCNC(=O)C(NC(=O)c1ccccc1C)C1CCN(C(=O)CCc2ccccc2)CC1 (centres undefined) was read as NIH3T3 tox -20%, HEK cytotox -2%, NPR1 antag -2%, GPT2 inhibitor inactive and Luciferase inh inactive.
Cc1[nH]ncc1CNC(=O)C1CCCCC(=O)N1Cc1ccccc1 (centres undefined) was read as NIH3T3 tox inactive, HEK cytotox -1%, NPR1 antag -3%, GPT2 inhibitor inconclusive and Luciferase inh inactive.
O=C(Cc1c[nH]c2ncc(-c3cccnc3)cc12)NCCc1ccccc1 was read as NIH3T3 tox 22µM*, HEK cytotox inconclusive, NPR1 antag -12%[70.6 µM], GPT2 inhibitor 0%[88.5 µM] and Luciferase inh inactive.
For CN(CCc1ccccn1)c1cc(C2CC(O)C2)ncn1 (centres undefined) the results were NIH3T3 tox -17%, HEK cytotox -3%, NPR1 antag 4%, GPT2 inhibitor 2%[11.5 µM] and Luciferase inh inconclusive.
For Cn1c(=O)c2c(ncn2CC(=O)N2CCC(CCOc3ccc(F)cc3)C2)n(C)c1=O (centres undefined) the results were NIH3T3 tox -24%, HEK cytotox 89µM*, NPR1 antag -30%, GPT2 inhibitor inactive and Luciferase inh inactive.
`FC(F)(F)c1cccc(-c2cc(-c3ccncc3)c3cncn3c2)c1` gave NIH3T3 tox 35µM*, HEK cytotox inconclusive, NPR1 antag -19%[70.6 µM], GPT2 inhibitor inconclusive and Luciferase inh inactive.
O=C(NCCc1nc(-c2ccccc2)cs1)c1ccc2nccn2c1 was read as NIH3T3 tox inconclusive, HEK cytotox 40µM*, NPR1 antag -17%, GPT2 inhibitor inactive and Luciferase inh inactive.
Screening CC(=O)NCCC(=O)N1CCC(n2c(=O)[nH]c3ccccc32)CC1 returned NIH3T3 tox -2%[138 µM], HEK cytotox 2%[172 µM] and GPT2 inhibitor inactive.
COc1ccc(S(=O)(=O)Nc2cccnc2Nc2ccc(O)cc2)cc1 was read as GPT2 inhibitor 22µM*!.
COc1cc(F)ccc1-c1cn(C)c(=O)n2cc(CN3CCOCC3)nc12 was read as NIH3T3 tox 112µM*, HEK cytotox -8%[172 µM], NPR1 antag 3%[70.6 µM], GPT2 inhibitor 0%[88.5 µM] and Luciferase inh inactive.
Cc1cc(C)c(CNC(=O)c2nc(Nc3ccccc3)cc3[nH]ccc23)c(=O)[nH]1 was read as NIH3T3 tox inconclusive, HEK cytotox inconclusive, NPR1 antag -11%[70.6 µM], GPT2 inhibitor inactive and Luciferase inh inactive.
Cc1nn(-c2ccccc2)c2c1C(C(C)C)N(C1CCN(C(=O)c3ccc(Cl)cc3)CC1)C2=O (centres undefined) was read as NIH3T3 tox inconclusive and HEK cytotox 25µM*.
CC(C)NC(=O)c1ccccc1OCC1CCCN(CC2=Cc3ccccc3OC2)C1 (centres undefined) was read as NIH3T3 tox inconclusive, HEK cytotox 35µM*, NPR1 antag -20%, GPT2 inhibitor inactive and Luciferase inh inactive.
COc1ncccc1-c1cccc(COc2ccc3c(cnn3CC[S+](C)(=O)[O-])c2)c1 was read as NIH3T3 tox inconclusive, HEK cytotox 28µM*, NPR1 antag 35µM*, GPT2 inhibitor 1%[88.5 µM] and Luciferase inh 16µM*.
Screening CCc1ccc(S(=O)(=O)N2C[C@@H](F)C[C@H]2C(=O)N2CCc3ccccc3C2)cc1 returned NIH3T3 tox -26%, HEK cytotox -24%, NPR1 antag -9%, GPT2 inhibitor inactive and Luciferase inh inactive.

Source: PubChem BioAssay (National Center for Advancing Translational Sciences (NCATS))
